Experimental data published in the supplement of paper PMC6555819.

Test system: VDR:RXRa (NR concentration 270 nM, RXRa partner concentration 90 nM)
Assay: PBM binding z-score (relative to random genomic background probes); higher = stronger binding; sequences stand for … in GC…GCGATTGACAGCGTAGAATGAAGG
Description: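 Protein-binding microarray (Agilent 4x180K custom design, double-stranded 60-nt probes: 5' GC cap, 34-nt variable region, 24-nt constant primer region; full probe sequence given). Purified or IVT nuclear receptor:RXRα heterodimers (3:1 NR:RXRα, mostly 270:90 nM) or homodimers were incubated for 1 h in PBS with 2% milk and no ligand, then detected with Alexa488 antibodies. Fluorescence from o1-orientation probes (~5 replicates averaged) was converted to z-scores against 500 random hg19 background probes. Variable regions are seed direct-repeat (DR0–DR5) sites, all their single-nucleotide variants and half-site ablations.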

Sequence	PBM binding z-score
ATCTCTAGGTAAAGATCAGTGAAAGATCGATAGA	-0.0816
TCCAGTAGGTTACCAATGGGGCATTCAGCTTTCT	0.0983
CCGAGTAGGTTATGGGGCATTCAGGCAACGGTGA	-0.0737
CGTCCAAGGTCAGCAGCTCAGTGAAAGCGACGTG	2.09
CGCCCAAGGTCAGAGAGGTCAGTGAATGCCGAGT	7.36
ATATGTAGGCTAAGGGTCATTCAGGTTGGTTCGC	5.13
ATCTCTAGGTAAAGCTCAGTGAAAGATCGATAGA	-0.295
CCTTACGGGTCACTGACAGGTTACAGCATTTGGA	3.76
TCAGACAAGTGAAGGTAACTCAGGTACGCAGTCG	0.46
CTACCAAGGTGAAGAAGGTCGTTGATTACTATTC	4.25
TCTTGTAGATCAAAGGTTAAGAATGCCGAAGCCT	1.7
AGAACGAGGGCAATGATTTGATAGCACGGGTGGC	0.334
CAAACTATGTCACGAAAGGTCAAAGTCGAATGAC	5.07
GCGGCTAGGTCAGGTTGGTCAGCTAACGGGTACG	0.482
TCGAGTAGGTTACCAATGGGGCCTTCAGCTTTCT	-0.371
TCTAGCAGGCCAGAGGGTCACTCAGGAGGTACGG	1.56
CGTACAAGGTCAAGGTCAGTGAAAGAGACTCGAA	4.98
CCTCGTTGGTCAAGGTCACACACGCTATAGGTAC	3.93
TTACCATGGTGAAAGGTCGTTGATGCACGCCTTG	2.11
GCGACTCGGGCAAAGCAGGTTACCATAAGGTTGG	-0.491

Sequence	PBM binding z-score
GGTCGGAGGACAAGGTCAGAGCTTTGTCCGTAGA	1.78
AGAATGAGGTTAAGATCAGCGAAACAGAATACAT	0.872
GCAGACAGGTGAAACGCAGGTAACTCTGGGTGGC	-0.545
CCTAGCAGGCCAATATGGGTCACTCAAGGCTTGA	0.862
ACTAGCAGGCCAAGGGTCACTCATGATTAGTCCG	2.64
TCTGCTAGGTCAACGATGGTCAGCTCATCTGCTA	1.65
AGAATGAGGTTAGTAAGATCAGGGAATTGCGGTC	0.837
GATACAGGGCCAGCTAGAGGCCAGAGTATGGAAA	-0.843
CCTCGGAGGACAGAAGGTTAGAGCTGTCCGCTTT	-0.275
TCTCGGAGGACACGATAGGTCAGAGCTCGACATC	0.769
CTCGAAAGGTCGGTTGAGGTGAGTATGCGGATAA	2.15
ATATGTAGGTTACATCCGGGTCATACAGGCTATG	4.02
GAAACGAGGGCATTCGAGTTGATAGCATGGCGAT	3.97
TCGAGTATGTTAGGGGCATTCAGAATGGCGTCGA	0.88
ATATGTAGGTTAGCTGGGGTCACTCAGACTAGGC	5.64
TTACCAAGGTGAGCTGAGGTCGTTGAGCCAACTC	4.29
CCTCGGAGGACAACAGGAGGTCGGAGCTGCCAGA	-0.0445
CGTCCAAGGTGATAGGAGGTCAGTGAAGACAGAT	3.08
AGAATGAGGTTAAGATCAGGGCAACAGAATACAT	2.23
CCTATTAGTTGACCATAAGTGCAACCGAAGCTCG	1.31
